In paper PMC7819943, “Rice protein-binding microarrays: a tool to detect cis-acting elements near promoter regions in rice” one finds binding signal data, which are given here for 47 sequences.

Over roughly 35,000 sequences, “fluorescence intensity (a.u.)” has its median near 10,000; the highest 2% begin near 52,000. The sample as a whole holds a higher share of the highest values than the screen did.

The experiment concerns the target T1, OsWOX13 (Oryza sativa, UniProt Q5QMM3 1-267).
T1 sequence: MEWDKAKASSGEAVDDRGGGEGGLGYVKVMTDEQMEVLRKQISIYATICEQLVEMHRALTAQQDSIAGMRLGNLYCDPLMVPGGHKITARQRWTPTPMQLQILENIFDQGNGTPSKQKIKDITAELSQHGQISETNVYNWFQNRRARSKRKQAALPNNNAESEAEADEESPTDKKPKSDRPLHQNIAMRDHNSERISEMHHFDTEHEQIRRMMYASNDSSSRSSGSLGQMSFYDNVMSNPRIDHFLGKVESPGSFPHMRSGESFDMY
The experiment in a line: protein-binding microarray (RPBM); PBS, 2% BSA, 51.3 ng/ul salmon testes DNA, 50 uM zinc acetate, 200 nM TF, 25 C, 1 h; high values mean tight binding. To be noted: protein: recombinant; tags: N-terminal polyhistidine and DsRed monomer fusion (pET32a); label: CyDye5-dUTP incorporated in the synthesized complementary strand; 3' TTTTT single-stranded linker to array surface; dsDNA, one strand shown. The procedure, abridged: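 The binding signal is fluorescence intensity per array feature (arbitrary units). Readings came from an Axon 4000B scanner after a washed, 2% BSA-blocked, double-stranded custom Agilent array had been incubated for 1 h at 25 °C with 200 nM protein and 50 µM zinc acetate. The protein was a Ni–NTA-purified transcription factor fused N-terminally to polyhistidine and DsRed, expressed in E. coli BL21-CodonPlus.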
Turning to “TGATAATAATCTGTTCAATAATTTATCTTAAACAGGGCCTCGGAGTCACCTAGTGCAG”, the binding signal was 11200 fluorescence intensity (a.u.).

In the case of “CCCTATCAATTACCTTCACTATCATATTAATCATTGTAGGCGGAGTCACCTAGTGCAG”, the binding signal was 24100 fluorescence intensity (a.u.).

Regarding “CAAACAGTCAATTAGGCCTAAACAAGTTGCTACGAGCTAGCGGAGTCACCTAGTGCAG”, the binding signal was 33200 fluorescence intensity (a.u.).

For “GCTAATTATAGTTTAATTAGGCTTAATAAATTTACAGTTTCGGAGTCACCTAGTGCAG”, the binding signal is 42300 fluorescence intensity (a.u.).

As to “CACTTAATTTGTTAATTAAATATATTTTCCAAACAAATTTCGGAGTCACCTAGTGCAG”, the binding signal is 39100 fluorescence intensity (a.u.).

For the sequence “ATTAATTAAAGCTAATTAAACGATGTTGTTTATTAGGCTTCGGAGTCACCTAGTGCAG”, the binding signal is 58700 fluorescence intensity (a.u.).

On to “TTATTACAATTTAATTATATTTTAATTATTCTAAAAGCTTCGGAGTCACCTAGTGCAG”, for which the binding signal is 20200 fluorescence intensity (a.u.).

For “TAAAATTAAGCTCCAAATAAACTATATAAAATTATGTATTCGGAGTCACCTAGTGCAG”, the binding signal is 4090 fluorescence intensity (a.u.).

Regarding “GAATATTAAACTTCCAAAACAGGTCCAAAGCTATGTTCTTCGGAGTCACCTAGTGCAG”, the binding signal was 57500 fluorescence intensity (a.u.).

In the case of “AATTGCGTGATTGTGCTAATCAAAATGCAGAATTGGATATCGGAGTCACCTAGTGCAG”, the binding signal is 23000 fluorescence intensity (a.u.).

For “CAAAATTAAACTTTAAAATTCAGACTTCAGACTCCAGTGCCGGAGTCACCTAGTGCAG”, the binding signal was 13400 fluorescence intensity (a.u.).

In the case of “ACTACTAAGTTAATTGCATTTTACTTCTCTCTCAATCTCGCGGAGTCACCTAGTGCAG”, the binding signal is 10000 fluorescence intensity (a.u.).

On to “TTCGATCCTGACTGGAATTGGATGCCTAGTTTGCCTTGCCCGGAGTCACCTAGTGCAG”, for which the binding signal was 4190 fluorescence intensity (a.u.).

For “GTTAACTGAATATTATATCGAAGAAAACTTGCATTTCAGACGGAGTCACCTAGTGCAG”, the binding signal was 7980 fluorescence intensity (a.u.).

Regarding “CTCAAAATTTAAATTTAAGGTTAAAAGTTAAAATTTTACGCGGAGTCACCTAGTGCAG”, the binding signal is 21200 fluorescence intensity (a.u.).

With “TAGTCTTGATTGATTGGCAGATGACAGCATAATAGCCGTACGGAGTCACCTAGTGCAG”, the binding signal is 65200 fluorescence intensity (a.u.).

Consider “AAGATAGATAGATAGATAGATAGATAGATCGATCGATCATCGGAGTCACCTAGTGCAG”, for which the binding signal is 14900 fluorescence intensity (a.u.).

In the case of “GTCTTTATTTGATTGATCATCTGGCATCAATCAATCGGCTCGGAGTCACCTAGTGCAG”, the binding signal was 65500 fluorescence intensity (a.u.).

As for “ATAGATAGATAGATAGATAGATAGATTGATCGATCGATCGCGGAGTCACCTAGTGCAG”, the binding signal is 55400 fluorescence intensity (a.u.).

Consider “ACAGAGAGAGGTAGGTGATTGATAATAAGAAAGAAGGGAACGGAGTCACCTAGTGCAG”, for which the binding signal was 13000 fluorescence intensity (a.u.).

With “CCTGCATCATCAATCTGCCTACATATCGATCGATTGATCTCGGAGTCACCTAGTGCAG”, the binding signal was 4630 fluorescence intensity (a.u.).

Turning to “ACATTGACACCAATCTTGAACATAATAGCGCATTACAGTACGGAGTCACCTAGTGCAG”, the binding signal was 7300 fluorescence intensity (a.u.).

In the case of “TTGACTTGTACATAGTAATGATTGGCAGGTAATGACGTACCGGAGTCACCTAGTGCAG”, the binding signal is 24100 fluorescence intensity (a.u.).

Regarding “GATAATAGATAATAGATAGATTGAAGATTAGGAAAGGGAACGGAGTCACCTAGTGCAG”, the binding signal is 54800 fluorescence intensity (a.u.).

Turning to “GGATTTGATCGATTGGATTTCGATTTGGCCCGCGATTTGGCGGAGTCACCTAGTGCAG”, the binding signal was 4010 fluorescence intensity (a.u.).

For “CGATCAATCTCTCTTTATTTATTTGCAGATCGATCAACCTCGGAGTCACCTAGTGCAG”, the binding signal is 5760 fluorescence intensity (a.u.).

On to “TGGGATTGGGAAATAAATGAAGGGTTAGGATTAAATGGAACGGAGTCACCTAGTGCAG”, for which the binding signal was 24100 fluorescence intensity (a.u.).

Take “TTTAATCTTTAATATTGATTTTGCCACCAACTAAAACGGCCGGAGTCACCTAGTGCAG”: the binding signal is 4660 fluorescence intensity (a.u.).

As for “ATCCATGTAAATTAACTCATCCAATGTGACAGCACGACGCCGGAGTCACCTAGTGCAG”, the binding signal is 8800 fluorescence intensity (a.u.).

In the case of “ACCCAGTAATTTCCAAATCTAAAGATAGGAGATTTTAGGACGGAGTCACCTAGTGCAG”, the binding signal is 6740 fluorescence intensity (a.u.).

As for “ATACTAATTATACGGTCACACCTATCCGTTGCATGATGCACGGAGTCACCTAGTGCAG”, the binding signal was 21100 fluorescence intensity (a.u.).

Regarding “CTTAATTTGGCACTGCCCAAGAAAATTTTGACAAGTACTTCGGAGTCACCTAGTGCAG”, the binding signal was 9440 fluorescence intensity (a.u.).

Regarding “TTCGCTTTGATGGACGGCTCAGATCGGCTCCTAATCCATCCGGAGTCACCTAGTGCAG”, the binding signal was 3310 fluorescence intensity (a.u.).

Regarding “TGATTAAATATAACTAAACTGTCAACGACATAATGCATTACGGAGTCACCTAGTGCAG”, the binding signal was 3470 fluorescence intensity (a.u.).

In the case of “AACTAACAGATTATTCTATGTCGGTTTATTATAATCCAACCGGAGTCACCTAGTGCAG”, the binding signal is 15700 fluorescence intensity (a.u.).

As to “TAGATAGATAGATAGATATAGTTGGTGTGTTTGACCCTAGCGGAGTCACCTAGTGCAG”, the binding signal was 36400 fluorescence intensity (a.u.).

As for “TTTGATTGAGATTGATAATAACCTGCTGTAACTTAGCGAACGGAGTCACCTAGTGCAG”, the binding signal was 61100 fluorescence intensity (a.u.).

Consider “ATATAATAATAGATAGATAGATAGATAGATAGATAGATAGCGGAGTCACCTAGTGCAG”, for which the binding signal is 49300 fluorescence intensity (a.u.).

Turning to “ATAAATAAACTTATTTTGAGATAATGGTGTAATAGTGTAGCGGAGTCACCTAGTGCAG”, the binding signal is 5300 fluorescence intensity (a.u.).

As for “TCTTGACACCGGCCGGATTGATCTATCATCCATCCATCGACGGAGTCACCTAGTGCAG”, the binding signal was 12300 fluorescence intensity (a.u.).

In the case of “GTAGATAGATGGCACATTGGCAGTGATGGCTGTGTACAGTCGGAGTCACCTAGTGCAG”, the binding signal was 8260 fluorescence intensity (a.u.).

“AGATCTGATTGATATTGATCCATCGCCGATCGATTGATCACGGAGTCACCTAGTGCAG”: the binding signal was 53800 fluorescence intensity (a.u.).

In the case of “AATAGATTGATTGATTGATTGAATAATATAGATAGATTGACGGAGTCACCTAGTGCAG”, the binding signal was 64400 fluorescence intensity (a.u.).

On to “GATAGATAGATAGATAGATAGATAGATTTGTTGGCTGTGTCGGAGTCACCTAGTGCAG”, for which the binding signal is 63500 fluorescence intensity (a.u.).

For “AGGAATCGGAATTGATTTCATGCACTGATCGATCCATCCACGGAGTCACCTAGTGCAG”, the binding signal was 7970 fluorescence intensity (a.u.).

As for “TGTTATAATAGTGTAGATTGATCGATATAATTGTATATGACGGAGTCACCTAGTGCAG”, the binding signal was 3170 fluorescence intensity (a.u.).

With “GGGCTGTTTAGTTTTGGATTGATTGAGCAATGTAATATAACGGAGTCACCTAGTGCAG”, the binding signal is 22200 fluorescence intensity (a.u.).
